Experimental data reported in PubChem BioAssay (EPA / NIEHS).
Active and inactive are the calls of the source. How the source made its calls: active means hit-call score of the fitted dose curve at least 0.9, where 1 is the maximum; inactive means score below 0.9.

What follows are compounds tested on NAD(P)H dehydrogenase [quinone] 1 (NQO1), NQO1 (gene 1728) (assay: LTEA_HepaRG_NQO1: Life Technologies and Expression Analysis (LTEA) Assay for NAD(P)H dehydrogenase [quinone] 1 (NQO1) using HepaRG (AID 2283526)). Details: mRNA level, 48 h; actives raise or lower the signal.
Description: LTEA_HepaRG is a cell based, multiplexed-readout assay that uses HepaRG, a human liver cell line, with measurements taken at 48 hours after chemical dosing on a 96-well plate.LTEA_HepaRG_NQO1 is one of 102 assay component(s) measured in the LTEA HepaRG cell culture assay. It is a marker of Diseases associated with NQO1 include Tardive Dyskinesia and Childhood Leukemia.Data from the assay component LTEA_HepaRG_NQO1 was analyzed into 1 endpoint. This assay endpoint, LTEA_HepaRG_NQO1, was analyzed with bidirectional fitting relative to DMSO as the negative control and baseline of activity. Using a type of inducible reporter, measures of mRNA induction for gain or loss-of-signal activity can be used to understand regulation of transcription factor activity. To generalize the intended target to other relatable targets, this assay endpoint is annotated to the oxidoreductase intended target family, where the subfamily is quinone-acceptor.
A total of 1060 chemcials from the ToxCast library were tested in eight-point concentration-response experiments. Cell culture and cytotoxicity assays were conducted at Thermo Fisher Scientific's Custom Services facility (Madison, WI). A single lot of human HepaRG cells (Thermo Fisher Scientific, Frederick, MD) was used for the cell culture experiments. 96-well format collagen type I coated plates of human HepaRG cells were prepared using established methods. Briefly, cryopreserved HepaRG cells were thawed, plated at a density of approximately 100,000 cells/well in HepaRG Thaw, Plate, and General Purpose media (HPRG770, Thermo Fisher Scientific), and incubated for 48 hours. 0.5% DMSO was selected as vehicle control to balance the requisite need of DMSO in HepaRG cultures to maintain differentiation (for example, baseline metabolism, proportions of hepatocytes vs. cholangiocytes), while enabling further hepatic receptor pathway activation (for example, PXR and CAR) in response to chemical exposure. 48 hours after plating, the culture medium was replaced with HepaRG Serum-Free Incudtion Media. Cells were exposed to each test chemical in duplicate and maintained in CO2 incubators for another 48 hours. Chemical plates were thawed to room temperature and 200x concentrations of treatment groups were prepared. 8-point conentration-reponse curves were made with the highest exposure at 100 uM, followed by half-log dilutions, all in 0.5% DMSO. Each test plate contained variouse controls, induction positive controls (1mM phenobarbital), cytotoxicity positive controls ([…] aflatoxin B1), vehicle controls (0.5% DMSO), and total lysis controls (0.5% DMSO). Cell morphology images were taken using an Essen IncuCyte FLR automated microscope, with six 96-well plates imaged in about 24 minutes. Images were captured and exported and JPEG files. Spent culture media was transfered to black-well plates for the LDH assay, and remaining media was sorted at -80 C for later use. Cells were treated with RLT buffer and frozen until shipped for gene expression analysis. Total RNA was isolated from the cell suspension in 75 uL of Buffer RLT (Qiagen, Germantown, MD 20874) by Quintiles/Expression Analysis (Durham, NC) using a custom isolation procedure. Total RNA from each plate well was transferred to a preamplification plate. Fluidigm's 96.96 Dynamic ArrayTM (Fluidigm, Amsterdam, the Netherlands) technology was used for gene expression analyses by quantitative reverse transcription polymerase chain reaction (qRT-PCR, performed by Quintiles/Expression Analysis, Durham, NC)89. Standard TaqManTM Assays (Applied Biosystems/ThermoFisher Scientific, Foster City, CA) were used to assess the expression of 93 genes selected based on their selectivity and sensitivity to important hepatic receptors known to be modulated by environmental chemicals; importance in human hepatocyte functionality; and hepatotoxicity. […]

Structure (SMILES)	outcome	AC50
CC(C)(C)C(O)C(Oc1ccc(Cl)cc1)n1cncn1 (stereo not given)	inactive	
CC[C@H](C)[C@H]1O[C@]2(C=C[C@@H]1C)C[C@@H]1C[C@@H](C/C=C(\C)[C@@H](O[C@H]3C[C@H](OC)[C@@H](O[C@H]4C[C@H](OC)[C@@H](O)[C@H](C)O4)[C@H](C)O3)[C@@H](C)/C=C/C=C3\CO[C@@H]4[C@H](O)C(C)=C[C@@H](C(=O)O1)[C@]34O)O2 (tested in a mixture with another compound)		49.7 µM (active)
COP(=S)(OC)Oc1ccc([N+](=O)[O-])cc1	inactive	
CNC(=O)Oc1ccccc1OC(C)C	inactive	
CNC(=O)Oc1cccc(N=CN(C)C)c1	inactive	
O=C(NC(=O)c1c(F)cccc1F)Nc1ccc(OC(F)(F)C(F)OC(F)(F)F)c(Cl)c1 (stereo not given)	inactive	
O=C(Nc1ccccc1)Nc1cnns1	inactive	
CCCN(CCOc1c(Cl)cc(Cl)cc1Cl)C(=O)n1ccnc1	inactive	
CCc1ccc(C(=O)NN(C(=O)c2cc(C)cc(C)c2)C(C)(C)C)cc1	inactive	
C[C@H]1[C@H](c2ccc(Cl)cc2)SC(=O)N1C(=O)NC1CCCCC1	inactive	
O=C(O)C(F)(F)C(F)(F)C(F)(F)C(F)(F)C(F)(F)C(F)(F)C(F)(F)F	inactive	
COP(=O)(OC)OC=C(Cl)Cl	inactive	
COP(=S)(OC)Oc1ccc(SC)c(C)c1	inactive	
CC1(C)C(C=C(Cl)Cl)C1C(=O)OC(C#N)c1ccc(F)c(Oc2ccccc2)c1 (stereo not given)	inactive	
CCOCN(C(=O)CCl)c1c(C)cccc1CC	inactive	
CNC(=O)CSP(=S)(OC)OC	inactive	
O=C(O)CCCOc1ccc(Cl)cc1Cl	inactive	
OCCOc1ccccc1	inactive	
CC(C)OC(=O)Nc1cccc(Cl)c1	inactive	
ClC1C(Cl)C(Cl)C(Cl)C(Cl)C1Cl (stereo not given)	inactive	

Structure (SMILES)	outcome	AC50
O=S1OCC2C(CO1)C1(Cl)C(Cl)=C(Cl)C2(Cl)C1(Cl)Cl (stereo not given)	inactive	
N#Cc1c(Cl)c(Cl)c(Cl)c(C#N)c1Cl	inactive	
CCC(C)(NC(=O)c1cc(Cl)c(C)c(Cl)c1)C(=O)CCl (stereo not given)		79.8 µM (active)
O=S(=O)(O)C(F)(F)C(F)(F)C(F)(F)C(F)(F)C(F)(F)C(F)(F)C(F)(F)C(F)(F)F	inactive	
N#CN	inactive	
O=C1c2ccccc2C(=O)N1SC(Cl)(Cl)Cl	inactive	
CCC(C)Nc1c([N+](=O)[O-])cc(C(C)(C)C)cc1[N+](=O)[O-] (stereo not given)	inactive	
Cc1[nH]c(=O)n(C(C)(C)C)c(=O)c1Cl	inactive	
O=[N+]([O-])/N=C1\NCCN1Cc1ccc(Cl)nc1		29.1 µM (active)
O=[N+]([O-])c1c(Cl)c(Cl)c(Cl)c(Cl)c1Cl	inactive	
CCN(CC)C(=O)SCc1ccc(Cl)cc1	inactive	
CCOC1Oc2ccc(OS(C)(=O)=O)cc2C1(C)C (stereo not given)	inactive	
Oc1cc(Cl)ccc1Oc1ccc(Cl)cc1Cl	inactive	
Oc1ccc(Cl)cc1Cc1ccccc1	inactive	
CCC(C)(C)C(=O)OC1=C(c2ccc(Cl)cc2Cl)C(=O)OC12CCCCC2	inactive	
COc1nn(CSP(=S)(OC)OC)c(=O)s1	inactive	
CC1(c2ccc(Oc3ccccc3)cc2)OC(=O)N(Nc2ccccc2)C1=O (stereo not given)		50.2 µM (active)
Clc1ccccc1-c1nnc(-c2ccccc2Cl)nn1	inactive	
CC(C)(C)C(O)/C(=C\c1ccc(Cl)cc1Cl)n1cncn1 (stereo not given)	inactive	
CCCN(CCC)c1c([N+](=O)[O-])cc(C(F)(F)F)cc1[N+](=O)[O-]	inactive	
